Assay outcomes from PubChem BioAssay.
Rows were chosen to be rich in hits. Some 0.77% of all compounds tested hit in one or more screens of this group.
Rv3671c inh = inhibits the M. tuberculosis serine protease Rv3671c; inhibition, % at 5.96 µM; 320,000 tested, 0.048% active; in the data active = inhibition above about 38%;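 also: extracellular domain of Rv3671c used as enzyme; 0% = enzyme with DMSO and 100% = no enzyme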
Mtb hypoxia inh = reduces hypoxia-regulated biosensor signal in M. tuberculosis; 300,000 tested, 0.1% active; fluorescence inhibition, % (test concentration not listed); M. tuberculosis hypoxia-regulated fluorescent reporter, fluorescence; in the data active = fluorescence inhibition mostly above about 23%, no sharp cut-off; inactive = mostly below about 17%
UGM FP inh = blocks M. tuberculosis UGM enzyme; P9WIQ1; purified UGM, fluorescence polarization probe displacement; inhibition, % at 10 µM; 320,000 tested, 0.06% active; in the data active = inhibition above about 10%, passing the limit was not always enough; inconclusive = no clear call, values can overlap the other calls
Mtb bLac sens = beta-lactam sensitization of Mtb H37Rv; inhibition, % at 25 µM; 330,000 tested, 0.27% active; M. tuberculosis H37Rv growth with meropenem, percent inhibition; call rule not given here;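 also: growth measured after seven days incubation then overnight dye step; 0% = bacteria only wells and 100% = bacteria with antibiotic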
RecA splice inh = inhibitors of M. tuberculosis RecA intein splicing. 290,000 tested, 0.75% active. cell-free RecA intein splicing, fluorescence. P9WHJ3. inhibition, % (no concentration beside the values). AID 2221; in the data active = inhibition above about 30%; inconclusive = no clear call, values can overlap the other calls;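 also: 0% = vehicle wells and 100% = reference inhibitor control wells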
Target sequence (P9WHJ3 whole entry, looked up, canonical isoform): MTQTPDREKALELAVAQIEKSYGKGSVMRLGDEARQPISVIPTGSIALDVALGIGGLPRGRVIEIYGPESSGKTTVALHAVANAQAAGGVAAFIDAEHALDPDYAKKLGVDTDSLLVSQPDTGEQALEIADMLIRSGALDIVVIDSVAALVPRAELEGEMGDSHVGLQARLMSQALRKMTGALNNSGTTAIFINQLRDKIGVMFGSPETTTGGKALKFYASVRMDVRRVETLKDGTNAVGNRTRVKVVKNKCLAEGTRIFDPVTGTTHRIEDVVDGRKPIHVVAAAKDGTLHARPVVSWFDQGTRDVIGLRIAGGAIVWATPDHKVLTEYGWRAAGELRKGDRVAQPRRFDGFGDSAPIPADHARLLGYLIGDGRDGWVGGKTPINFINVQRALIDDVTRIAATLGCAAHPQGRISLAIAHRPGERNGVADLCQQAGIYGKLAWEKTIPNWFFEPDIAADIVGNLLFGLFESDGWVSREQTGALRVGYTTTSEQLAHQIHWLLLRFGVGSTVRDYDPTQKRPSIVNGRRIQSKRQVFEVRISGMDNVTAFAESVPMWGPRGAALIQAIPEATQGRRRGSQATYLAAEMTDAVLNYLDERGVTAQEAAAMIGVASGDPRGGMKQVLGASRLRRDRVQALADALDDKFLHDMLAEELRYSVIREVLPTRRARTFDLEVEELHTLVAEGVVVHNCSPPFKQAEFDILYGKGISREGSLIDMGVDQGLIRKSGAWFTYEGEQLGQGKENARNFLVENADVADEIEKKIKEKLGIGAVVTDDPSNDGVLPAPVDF
* = called active by the depositor.

Results for O=C(Nc1ccno1)Nc1ccc(Cl)cc1Cl ?
Rv3671c inh: 5; Mtb hypoxia inh: 58*; UGM FP inh: 0; Mtb bLac sens: 6; RecA splice inh: -1

Results for CC[C@@]12C(=O)N(c3cccc(Br)c3)C(=O)N1C(c1ccc(Br)cc1)C1C(=O)N(C(C)(C)C)C(=O)C12 (some centres not stated) ?
Mtb hypoxia inh: 3

Results for COc1ccc(OC)c(C2C(C#N)=C(N)Oc3cc(C)[nH]c(=O)c32)c1 (configuration not stated) ?
Rv3671c inh: -12; Mtb hypoxia inh: 12; UGM FP inh: 1; Mtb bLac sens: -3; RecA splice inh: -3

Results for C/C(=C/CCC(C)[C@H]1CC[C@@]2(C)C3=C(CC[C@]12C)[C@@]1(C)CCC(=O)C(C)(C)[C@@H]1CC3)C(=O)O (some centres not stated) ?
Rv3671c inh: -7; UGM FP inh: 4; Mtb bLac sens: -4; RecA splice inh: 42*

Results for CCCCCCC[n+]1ccc(-c2cc[n+](CCCCCCC)cc2)cc1 ?
Rv3671c inh: -3; Mtb hypoxia inh: 81*; UGM FP inh: -2; Mtb bLac sens: 99; RecA splice inh: 5

How did C(=Cc1sc(Nc2ccccc2)n[n+]1-c1ccccc1)c1ccccc1 do in these assays?
Mtb hypoxia inh: 10

How did CCCC(=O)Nc1ncnc2c1ncn2C1OC2OP(=O)(O)OCC2C1OC(=O)CCC (configuration not stated) do in these assays?
Mtb hypoxia inh: -3

What do the screens show for `COc1ccc(C(=O)Nc2ccc3c(c2)C(=O)c2ccccc2C3=O)cc1OC`?
Rv3671c inh: 0; Mtb hypoxia inh: -11; UGM FP inh: -1; Mtb bLac sens: 3; RecA splice inh: 2

What do the screens show for `O=C(CCCC(=O)Nc1cccc(Br)c1)N/N=C/c1cc([N+](=O)[O-])ccc1O`?
Rv3671c inh: 5; UGM FP inh: 2; Mtb bLac sens: 15; RecA splice inh: 6

Results for COC(=O)c1c(C)oc2ccc(N(C(=O)c3ccncc3)S(=O)(=O)c3ccc4ccccc4c3)cc12 ?
Rv3671c inh: -14; Mtb hypoxia inh: 10; UGM FP inh: 1; Mtb bLac sens: 7; RecA splice inh: 38*

How did C/C(=C/CCC(C)C1CCC2(C)C3CCC4C(C)(C)C(=O)CCC4(C)C3=CCC12C)C(=O)O (configuration not stated) do in these assays?
RecA splice inh: 17

What do the screens show for `O=C1CCC(OCc2ccccc2)CCN1CCC(Sc1ccccc1)c1ccccc1` (configuration not stated)?
Mtb hypoxia inh: 12

How did Nc1ccc(S(=O)(=O)NC2=NCCCCC2)cc1N do in these assays?
Rv3671c inh: 6; Mtb hypoxia inh: 10; UGM FP inh: 0; Mtb bLac sens: -7; RecA splice inh: -4

Results for O=C1CC(c2ccc(O)cc2)Oc2cc(O)cc(O)c21 (configuration not stated) ?
Rv3671c inh: -20; Mtb hypoxia inh: 3; UGM FP inh: 3; Mtb bLac sens: -3; RecA splice inh: 1

What do the screens show for `COc1ccc(C2=CC(=O)CC(c3ccc(OC)c(OC)c3)C2)cn1` (configuration not stated)?
Mtb hypoxia inh: 1

Results for CN(C)CCN1C(=O)C(=O)C(=C(O)c2ccc(OCc3ccccc3)cc2)C1c1ccncc1 (configuration not stated) ?
Mtb hypoxia inh: 9

Results for CC(/C=C1\SC(=S)N(NC(=O)c2cccc(O)c2)C1=O)=C\c1ccccc1 ?
Rv3671c inh: -42; Mtb hypoxia inh: 6; UGM FP inh: -3; Mtb bLac sens: 58; RecA splice inh: 31*

How did CNC(C)Cc1ccccc1Sc1ccc(O)cc1 (configuration not stated) do in these assays?
Rv3671c inh: -3; Mtb hypoxia inh: -1; UGM FP inh: 1; Mtb bLac sens: -13; RecA splice inh: -7

How did O=C(OCC#CCSc1nnc(-c2cccc3ccccc23)o1)c1ccc2ccccc2c1 do in these assays?
Rv3671c inh: -11; Mtb hypoxia inh: 20; UGM FP inh: -3; Mtb bLac sens: 1

What do the screens show for `Oc1cnn(-c2ccccc2)c1`?
Rv3671c inh: 2; UGM FP inh: 1; Mtb bLac sens: 94; RecA splice inh: 63*

How did Cc1cc(C(=O)N/N=C/c2cccc(OC(=O)c3ccco3)c2)n[nH]1 do in these assays?
Rv3671c inh: 27; UGM FP inh: 0; Mtb bLac sens: -5; RecA splice inh: 44*

What do the screens show for `COCCCNC(=O)Cn1cc(/C=C2\C(=O)NC(=O)N(c3ccccc3F)C2=O)c2ccccc21`?
Rv3671c inh: 2; Mtb hypoxia inh: 4; UGM FP inh: 23*; Mtb bLac sens: 8; RecA splice inh: 3

What do the screens show for `FC(F)c1nc2ccccc2[nH]1`?
Rv3671c inh: -6; Mtb hypoxia inh: -6; UGM FP inh: -1; Mtb bLac sens: -1; RecA splice inh: -5

Results for COc1cc(C(=O)NCC(=O)N/N=C/c2cccc(OC(=O)c3ccco3)c2)cc(OC)c1OC ?
Rv3671c inh: 12; UGM FP inh: -1; Mtb bLac sens: -1; RecA splice inh: 39*

How did CCOC1=C/C(=C/c2c(N)n3oc(C)cc3nc2=O)C=CC1=O do in these assays?
Rv3671c inh: 5; Mtb hypoxia inh: 19; UGM FP inh: 3; Mtb bLac sens: 3; RecA splice inh: 38*

How did CC(=O)NC1C(=O)N(CCN2CCOCC2)c2ccc(F)cc21 (configuration not stated) do in these assays?
Mtb hypoxia inh: 12; UGM FP inh: -3; Mtb bLac sens: 4; RecA splice inh: 41*

How did O=C(N/N=C/c1c(O)n(Cc2ccccc2)c(=O)[nH]c1=O)c1ccccc1O do in these assays?
Rv3671c inh: -30; Mtb hypoxia inh: 8; UGM FP inh: 1; Mtb bLac sens: 3; RecA splice inh: 21

How did COc1cc(/C=C/c2ccc3c([N+](=O)[O-])cccc3n2)ccc1OCC(=O)O do in these assays?
Rv3671c inh: 4; Mtb hypoxia inh: 77*; UGM FP inh: 4; Mtb bLac sens: 99; RecA splice inh: 5

Results for Cn1c2c(c(=O)n(C)c1=O)[C@@]1(C(=O)Nc3ccccc31)C(C#N)=C(N)O2 ?
Rv3671c inh: 5; Mtb hypoxia inh: 5; UGM FP inh: 0; Mtb bLac sens: 0; RecA splice inh: 34*

How did CCOC(=O)C1=C(Cc2ccc(C)cc2)C(=O)c2ccccc2C1=O do in these assays?
Rv3671c inh: -31; UGM FP inh: -1; Mtb bLac sens: 37; RecA splice inh: 61*

What do the screens show for `CC1CC[C@]2(C(=O)O)CC[C@]3(C)C(=CCC4[C@@]5(C)CCC(O)[C@@](C)(C(=O)O)C5CC[C@]43C)C2[C@]1(C)O` (some centres not stated)?
Mtb hypoxia inh: 3

How did C#CCOCCOCCOCCNc1nc(N2CCN(C(=O)C(CCCCN)n3cc(C(N)CO)nn3)CC2)nc(N2CCN(C(=O)C(Cc3ccc(O)cc3)n3cc(C(N)C(C)CC)nn3)CC2)n1 (configuration not stated) do in these assays?
Mtb hypoxia inh: 13

Results for COc1cc(-c2cc(C(=O)Nc3ccncc3)c3ccccc3n2)cc(OC)c1OC ?
Rv3671c inh: -1; Mtb hypoxia inh: 22*; UGM FP inh: -4; Mtb bLac sens: 15

Results for CCOc1cc(C=O)ccc1O ?
Rv3671c inh: 2; Mtb bLac sens: -2

Results for CCOC(=O)c1cnc2ccc(C)cc2c1Sc1ccc(F)cc1 ?
Rv3671c inh: 11; UGM FP inh: 4; Mtb bLac sens: 2; RecA splice inh: 67*
